Here are results for 40 sequences from the supplement of paper PMC6555819.

The test has as its system LXRb homodimer (NR concentration 270 nM). Kind of test: PBM binding z-score (relative to random genomic background probes); higher = stronger binding; sequences stand for … in GC…GCGATTGACAGCGTAGAATGAAGG
Put shortly:
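Custom Agilent 4×180K protein-binding microarrays carried double-stranded probes, each with a 34-nt variable region. These regions held direct-repeat seeds, single-nucleotide variants, half-site ablations and random human genomic background sequences. Ligand-free nuclear receptor dimers were incubated on the arrays for 1 h, antibodies against each partner (one per run) detected binding, and scanned fluorescence was regression-normalized. Binding z-scores take the random background probes as reference.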
Consider AATACATGGTCACTAGGCCAGAGTAGGTACGAAT, for which the PBM binding z-score was -0.193.
To CCGACTTGGGCAGAAAGGTTACCATACCATCCGG belongs -1.09; to ATCTCTAGGTAAAGTTCACTGAAAGATCGATAGA, 1.29.
In turn, CCTTACGGGTCACGAGGTTATGGCACGACGAGCG yielded a PBM binding z-score of 0.148.
As for GGTACGAGGGCAAGTTGATAGCAGAGTTTGATGG, the PBM binding z-score was -0.129.
On to ATCTCTAGGTAACCAAGGTCAGTGAATGCCGAAC, for which the PBM binding z-score turned out to be 0.895.
The sequence GCATATAGGTAATACAAGGTGAGAGTCCGATTGT had a PBM binding z-score of -0.459.
CAAACTAGGTCACCGGAAGGTCAACGTCCGCATG displayed a PBM binding z-score of 1.1.
Sequence AGAACGAGGGCAAGCTGAGTTGATAGCAGAGTAG came in with a PBM binding z-score of -0.878.
CCGACTGGGGCATAAAGTTACCATAAGCCAGCCC: the PBM binding z-score is -1.15.
As for TCATATAGGTAAACGCTAGGTGAAAGTCCGATCT, the PBM binding z-score was -0.0724.
ATACCAAGTTGATCGTGAGGTCGTTGATACTAAC had a PBM binding z-score of 0.171.
Sequence TTACCAAGGTGAGCAGAGGTCGTTGATCCAACTC registered a PBM binding z-score of -0.627.
For the sequence ATCTCTCGGTAACCAAGTTCAGTGAATGCCGAAC, the PBM binding z-score amounted to 0.975.
Take TCTAGTTGGTCACGGAGGTCAGACACGACGGGTA: the PBM binding z-score was determined as 0.127.
GCATATAGGTAATGCAAGGTGAAAGTCCGATTGT displayed a PBM binding z-score of -0.489.
The same measure for TAGCCTAGGTCAGATGGGGCCAGTATACGCTATA: -0.069; for ATCTCTAGGTACAGTTCAGTGAAAGATCGATAGA: 1.26; for CCTGCTAGGTCGTGGTCAGCTAATCTACAGTATG: -0.563.
On to CCGACTGGGTCATAAGGTTACCATAAGCCAGCCC, for which the PBM binding z-score was -0.614.
For GATACAGGGTCAGCTAGAGGCCAGTGTATGGAAA, the PBM binding z-score was -0.768.
The same measure for CAAACTAGCTCAAAGGTCAAAGTCGAGCCAACCA: 2.54; for ATCTCTAGGTAACGAGTTCAGTGAAAGAGAGGAC: 0.449.
The same measure for CCTACTTGGTCAGGAGGTCACACACCGGATATGA: 0.285.
In the case of GGAACGAGGGCATTCGAGTTGGTAGCATGGCGAT, the PBM binding z-score is -1.08.
Take TCATATAGATAAAAGGTGAAAGTCGGTGTGGTAA: the PBM binding z-score is -0.152.
On to TCATATAGGGAATACAGGTGAAAGTCGGCATCTA, for which the PBM binding z-score was determined as 0.236.
Sequence CTCGAAAGGTCGTTCTCAGGTGAGTATACCAAAC showed a PBM binding z-score of 1.37.
On to CGAACTACGTCAGAACAGGACAGTGAAGGATGAT, for which the PBM binding z-score is -0.438.
In turn, TCTTGTAGATCTACAGGAGGTTAAGAAAGATCGA registered a PBM binding z-score of -0.353.
Consider CGTCCAAGGTCCTAGGAGGTCAGTGAAGACAGAT, for which the PBM binding z-score is -0.518.
ACTAGAAGGCCAAGTTTGGGTCACTCAAACAAAG gave a PBM binding z-score of -0.474.
The same measure for CAAACTTGGTCACCGGAAGGTCAAAGTCCGCATG: 0.75; for ATATGTAGGTTAATGGTCATTCAGGTTGGTTCGC: 0.469.
As to AGAATGAGGTTATATGTAGATCAGGGAAGAAAGT, the PBM binding z-score is 0.548.
For CCCTACGGGTCACTGACAGGTTATAGCATTTGGA, the PBM binding z-score is -0.128.
To CCTACAGGGCCACGAAAGGTCATTGATTCAGTGA belongs 0.292; to ATGTCTAGGTAAAGTTCAGTGAAAGATCGATAGA, 0.816; to TCAAGCAGGCCAGAGGGTCACTCAAGAGGTACGG, -1.
TAGCCTAGGTCATTCAGGGGACAGTATAGAAAGC: the PBM binding z-score was 1.57.
